Consider 9 compounds from PubChem BioAssay (NCATS).

Inconclusive results are not listed. Activity calls are given as the source filed them. Unless noted, calls come from the whole dose curve; as a rule, active = well fitted curve in the direction sought with a large enough effect; inconclusive = small, poorly fitted or top-dose-only effect, or another doubt; inactive = no such curve, though single readings can be large; an effect the other way counts as inactive or inconclusive.

The target of assay [1] is ATP-dependent 6-phosphofructokinase (Trypanosoma brucei brucei) (UniProt O15648). The experiment in a line: qHTS Assay to Find Inhibitors of T. brucei phosphofructokinase: hit validation (AID 492961).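 Note: luminescence reports ADP formed as PFK phosphorylates fructose-6-phosphate with ATP; series mostly up to about 51 µM; % is set by controls: 0 for no effect and ±100 for the full control effect.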 The gist of the method: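 PFK 1.25 nM, F6P 0.5 mM, ATP 0.1 mM, MgCl2 5 mM, 0.1 M TEA pH 8.0, Tween20 0.01%, BSA 0.1%; 45 min RT. ADP-Glo two-step detection, luminescence. qHTS titration; curve fitting with curve-class categorization.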
ATP-dependent 6-phosphofructokinase (Trypanosoma brucei brucei), sequence (O15648 whole entry, looked up): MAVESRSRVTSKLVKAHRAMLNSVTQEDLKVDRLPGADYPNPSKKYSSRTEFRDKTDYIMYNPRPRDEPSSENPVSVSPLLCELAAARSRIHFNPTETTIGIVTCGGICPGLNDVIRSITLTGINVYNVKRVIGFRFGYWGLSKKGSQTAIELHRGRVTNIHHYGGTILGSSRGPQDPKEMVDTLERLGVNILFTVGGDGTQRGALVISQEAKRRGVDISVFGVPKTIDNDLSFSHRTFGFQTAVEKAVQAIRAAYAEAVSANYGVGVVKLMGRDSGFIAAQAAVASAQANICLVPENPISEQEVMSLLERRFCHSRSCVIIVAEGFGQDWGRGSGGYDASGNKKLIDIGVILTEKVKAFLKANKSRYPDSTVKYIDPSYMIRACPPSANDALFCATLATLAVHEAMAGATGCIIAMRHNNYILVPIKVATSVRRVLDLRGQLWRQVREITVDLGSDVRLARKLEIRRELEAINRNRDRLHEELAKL
A general note: qHTS replaces the single test concentration by a dilution series.

Assay [2] concerns the target Ubiquitin carboxyl-terminal hydrolase 1 (Homo sapiens) (UniProt O94782). Description: Inhibitors of USP1/UAF1: Pilot qHTS (AID 504865).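 Note: rhodamine fluorescence freed from ubiquitin-rhodamine substrate followed over time; top concentration of the series differs between compounds; % is set by controls: 0 for no effect and ±100 for the full control effect; nearly all actives have a fitted effect of over 35% in size.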 The gist of the method: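 Enzyme-free wells gave the negative control, while test wells held 1nM USP1/UAF1 preincubated with compound for 15 min at room temperature. Ub-Rho at 150nM final started the reaction, and fluorescence at 480/540 nm was recorded kinetically.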

Assay [3] concerns the target Transient receptor potential cation channel subfamily V member 1 (Homo sapiens) (UniProt Q8NER1). Description: HTS Assay for Compounds that Act as Enhancers of the Vanilloid Receptor 1 (AID 488979). Note: 0% is about no effect. An outline of the steps:
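TRPV1-expressing cells loaded with Fluo-8 calcium dye; compounds added and calcium influx read kinetically for 3 min (agonist phase), then capsaicin at EC20 added and read 2 min more for enhancement. Fluorescence ex 480/em 520 nm.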

For assay [4], the target named is Thyrotropin receptor (Homo sapiens) (UniProt P16473). The experiment in a line: qHTS Assay for Antagonists of the Thyroid Stimulating Hormone Receptor (AID 488980). Note: series mostly up to about 58 µM; 0% is about no effect. The gist of the method: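 Inhibition of TSH-stimulated cAMP accumulation was quantified by homogeneous time-resolved FRET in TSHR-transfected HEK293 cells. Agonist: TSH, 4 nM final (EC80).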
Thyrotropin receptor (Homo sapiens), sequence (P16473 whole entry, looked up): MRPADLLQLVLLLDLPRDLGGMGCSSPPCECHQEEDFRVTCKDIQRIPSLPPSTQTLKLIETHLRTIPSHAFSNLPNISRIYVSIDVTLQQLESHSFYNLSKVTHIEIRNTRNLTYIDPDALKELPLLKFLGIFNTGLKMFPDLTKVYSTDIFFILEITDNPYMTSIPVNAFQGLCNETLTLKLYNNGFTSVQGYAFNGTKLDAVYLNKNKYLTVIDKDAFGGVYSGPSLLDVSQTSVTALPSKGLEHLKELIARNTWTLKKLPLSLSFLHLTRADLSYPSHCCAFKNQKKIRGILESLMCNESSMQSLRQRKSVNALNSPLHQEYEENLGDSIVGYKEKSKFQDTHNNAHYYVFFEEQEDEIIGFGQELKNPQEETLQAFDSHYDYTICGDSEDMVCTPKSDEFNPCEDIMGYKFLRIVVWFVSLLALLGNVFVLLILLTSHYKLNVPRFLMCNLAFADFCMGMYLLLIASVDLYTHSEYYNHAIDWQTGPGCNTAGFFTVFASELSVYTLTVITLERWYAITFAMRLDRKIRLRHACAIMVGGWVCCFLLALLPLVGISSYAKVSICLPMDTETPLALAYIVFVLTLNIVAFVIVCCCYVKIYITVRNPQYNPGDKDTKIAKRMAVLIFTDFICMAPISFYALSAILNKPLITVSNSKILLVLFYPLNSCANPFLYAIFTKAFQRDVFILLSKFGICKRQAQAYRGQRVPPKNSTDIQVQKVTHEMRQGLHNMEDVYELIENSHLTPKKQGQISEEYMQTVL
In assay [5] the target is D(1A) dopamine receptor (Homo sapiens) (UniProt P21728). The experiment in a line: HTS Assay for Allosteric Agonists of the Human D1 Dopamine Receptor: Primary Screen for Potentiators (AID 488982). Note: 0% is about no effect. An outline of the steps: (§1)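 Tetracycline-induced HEK293 T-REx cells force-coupled to calcium signalling were incubated overnight at 30 C and dye-loaded at room temperature. Calcium flux over 180 s after compound addition flagged agonists; a further 180 s read after EC20 dopamine flagged potentiators.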
D(1A) dopamine receptor (Homo sapiens), sequence (P21728 whole entry, looked up): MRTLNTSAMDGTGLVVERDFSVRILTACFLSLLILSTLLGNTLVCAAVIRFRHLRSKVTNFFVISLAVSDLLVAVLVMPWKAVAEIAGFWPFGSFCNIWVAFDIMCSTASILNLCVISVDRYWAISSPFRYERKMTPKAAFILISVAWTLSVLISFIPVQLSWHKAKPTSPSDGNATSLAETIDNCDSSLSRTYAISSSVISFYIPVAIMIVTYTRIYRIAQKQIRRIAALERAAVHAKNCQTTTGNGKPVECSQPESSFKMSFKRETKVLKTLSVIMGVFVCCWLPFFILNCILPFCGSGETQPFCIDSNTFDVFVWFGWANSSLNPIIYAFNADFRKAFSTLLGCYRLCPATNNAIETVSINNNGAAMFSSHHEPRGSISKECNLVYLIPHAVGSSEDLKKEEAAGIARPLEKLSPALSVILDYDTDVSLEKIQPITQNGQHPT

Assay [6] is described as follows: Validation screen for small molecules that induce genotoxicity in human embryonic kidney (HEK293T) cells expressing luciferase-tagged ELG1 (AID 493106). Note: 0% is about no effect. An outline of the steps:
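qHTS format; 2,000 HEK293T ELG1-luc cells/well; 23 nL compound via pin tool; 16 hr, 37 °C/5% CO2; ONE-Glo, 30 min RT; luminescence read.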

In assay [7] the target is Thyrotropin-releasing hormone receptor (Homo sapiens) (UniProt P34981). Description: qHTS for Small Molecule Agonists and Allosteric Enhancers of Human TRH Receptor: Validation Screen for Agonists (AID 493127;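 active = calcium activation more than 3 SD above the typical response in the agonist read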;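 note: intracellular calcium rise by fluo-8 fluorescence before TRH EC20 addition; 0% is about no effect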). The settings on record: TRH receptor agonist cell assay; at 2 µM; stronger effect = higher value. The gist of the method: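 Read-out: intracellular calcium release measured kinetically by FDSS (fluo-8, ex 480/em 530 nm), 1 reading/s after a 10-cycle baseline. TRHR cells, 2000/well, cultured 18 h at 33.5C, dye-loaded at room temp. Compound-evoked positive calcium signal flags agonists.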
Thyrotropin-releasing hormone receptor (Homo sapiens), sequence (P34981 whole entry, looked up): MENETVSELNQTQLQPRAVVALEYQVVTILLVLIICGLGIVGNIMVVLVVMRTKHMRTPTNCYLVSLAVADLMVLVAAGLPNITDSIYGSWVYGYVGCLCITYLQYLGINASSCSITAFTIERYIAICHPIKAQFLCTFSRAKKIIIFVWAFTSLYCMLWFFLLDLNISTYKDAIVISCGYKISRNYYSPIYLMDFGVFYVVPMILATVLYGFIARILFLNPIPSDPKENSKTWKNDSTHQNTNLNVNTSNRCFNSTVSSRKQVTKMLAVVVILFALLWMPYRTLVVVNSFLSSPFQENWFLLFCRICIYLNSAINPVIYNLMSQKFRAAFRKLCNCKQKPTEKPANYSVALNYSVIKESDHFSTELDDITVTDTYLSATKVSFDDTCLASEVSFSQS

Assay [8] is described as follows: Nrf2 qHTS screen for inhibitors: Validation (AID 493153; active = well fitted inhibition curve with a large enough effect in the main read-out, with a control signal flat, not every such curve was filed as active). The note with it: Potency: luciferase luminescence; viability change: measured here: cytotoxicity max response. The gist of the method: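 Concentration-response test in A549 ARE_Fluc reporter cells (5% FBS OPTI-MEM), compound exposure 18-24 h at 37°C, 5% CO2. Cell viability measured first by CellTiter-Fluor fluorescence; ARE-driven luciferase luminescence then measured as Nrf2 activity.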

Assay [9] is described as follows: Validation screen for small molecules that induce DNA re-replication in SW480 colon adenocarcinoma cells (AID 504364). Note: 0% is about no effect. The gist of the method:
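Read-out: total Hoechst intensity of nuclei by fluorescence scanning imager; hits raise the fraction of nuclei with elevated DNA content. Cells received compound for 48 hr at 37 C before a 40 min stain.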

Assay [10] deals with Peptidyl-prolyl cis-trans isomerase NIMA-interacting 1 (Homo sapiens) (UniProt Q13526). The experiment in a line: qHTS Validation Assay to Find Inhibitors of Pin1 (AID 504536; active = well fitted inhibition curve with a large enough effect in the polarisation, with a control signal flat, not every such curve was filed as active; the % refers to the polarisation;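 note: 0% = full Pin1 enzyme wells and -100% = no-enzyme wells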). The gist of the method: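 Fluorescence polarization competition: compounds (titration) displace HiFluor-488-labeled Pin1-1b peptide from Pin1 (0.3 uM final) in pH 7.5 HEPES buffer with DTT, 10 min at room temperature; %Activity normalized to no-enzyme wells, curves fitted.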
Peptidyl-prolyl cis-trans isomerase NIMA-interacting 1 (Homo sapiens), sequence (Q13526 whole entry, looked up): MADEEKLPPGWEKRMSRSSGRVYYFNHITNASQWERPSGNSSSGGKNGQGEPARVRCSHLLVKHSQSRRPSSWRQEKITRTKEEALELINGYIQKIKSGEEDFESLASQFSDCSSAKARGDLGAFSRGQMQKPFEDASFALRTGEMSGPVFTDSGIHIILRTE

Assay [11] in a line: qHTS for Inhibitors of ATXN expression: Validation of Cytotoxic Assay (AID 588349). Note: % is set by controls: 0 for no effect and ±100 for the full control effect. An outline of the steps: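 Cytotoxicity counter-screen: HEK293 cells exposed to compound titrations, 72 hr, 37 degrees C. Read-out is intracellular ATP (CellTiter Glo luminescence) as a viability measure.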
The target of assay [12] is D(1A) dopamine receptor (Homo sapiens) (UniProt P21728). The experiment in a line: HTS Assay for Allosteric Agonists of the Human D1 Dopamine Receptor: Primary Screen for Antagonists (AID 488983).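 Note: calcium flux response to an EC80 dopamine challenge measured with no-wash dye; nearly all actives have a fitted effect of over 65% in size.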 Note: potency is the fitted concentration of half-maximal effect. An outline of the steps:
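Calcium flux readout, no-wash dye, inducible HEK293 T-REx D1 line (force-coupled). Compound added after 10 s baseline, 180 s kinetic read; then dopamine at EC80, further 180 s read.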

The nature of assay [13]: qHTS for Inhibitors of Cell Surface uPA Generation: Validation Assay (AID 493164).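 Note: RAW 264.7 macrophage cells exposed to compound for 18 h; 0% is about no effect.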 An outline of the steps: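 Compounds are titrated over seven points (2.45 nM–38.3 uM final) onto pre-plated RAW 264.7 cells and incubated for 18 h. Retained intracellular ATP, measured with ATP-Lite, indicates blocked lethal factor entry.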
The target in assay [14] is D(1A) dopamine receptor (Homo sapiens) (UniProt P21728). Description: HTS Assay for Allosteric Agonists of the Human D1 Dopamine Receptor: Primary Screen for Agonists (AID 488981). Note: 0% is about no effect. The gist of the method:
as §1

For assay [15], the target named is ATPase family AAA domain-containing protein 5 (Homo sapiens) (UniProt Q96QE3). Description: Validation screen for small molecules that inhibit ELG1-dependent DNA repair in human embryonic kidney (HEK293T) cells expressing luciferase-tagged ELG1 (AID 493107).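 Note: cells co-treated with the DNA-damaging agent 5-fluorouridine alongside compound; series mostly up to about 46 µM; % is set by controls: 0 for no effect and ±100 for the full control effect; inhibitors lower the ELG1-luciferase luminescence signal; nearly all actives have a fitted effect of over 70% in size.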 An outline of the steps:
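ELG1-luciferase HEK293T reporter; 5-fluorouridine + compound/DMSO, 16 hr, 37 °C, 5% CO2; ONE-Glo 30 min RT; luminescence read, qHTS format.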

The target of assay [16] is Galactokinase (Homo sapiens) (UniProt P51570). The experiment in a line: qHTS Validation Assay for Inhibitors of Human Galactokinase (GALK) (AID 493189). Note: 0% is about no effect. An outline of the steps:
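Enzyme activity is inferred from ATP consumption: human GALK phosphorylates galactose (100 uM) using 35 uM ATP for 1 h at room temperature, and luciferase-based Kinase-Glo Plus reports unconsumed ATP.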

In assay [17] the target is phosphoglycerate mutase (Leishmania major) (UniProt Q4Q090). Description: qHTS Validation Assay to Find Inhibitors of Phosphoglycerate Mutase (AID 504548). Note: series mostly up to about 58 µM; % is set by controls: 0 for no effect and ±100 for the full control effect. An outline of the steps: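 Lm PGAM at 1.25 nM final with substrate in 100 mM TEA pH 7.6, 5 mM MgCl2, 0.01% Tween-20; 45 min at room temperature. Kinase-GloPlus added, 10 min, end-point luminescence read.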
phosphoglycerate mutase (Leishmania major), sequence (Q4Q090 1-553): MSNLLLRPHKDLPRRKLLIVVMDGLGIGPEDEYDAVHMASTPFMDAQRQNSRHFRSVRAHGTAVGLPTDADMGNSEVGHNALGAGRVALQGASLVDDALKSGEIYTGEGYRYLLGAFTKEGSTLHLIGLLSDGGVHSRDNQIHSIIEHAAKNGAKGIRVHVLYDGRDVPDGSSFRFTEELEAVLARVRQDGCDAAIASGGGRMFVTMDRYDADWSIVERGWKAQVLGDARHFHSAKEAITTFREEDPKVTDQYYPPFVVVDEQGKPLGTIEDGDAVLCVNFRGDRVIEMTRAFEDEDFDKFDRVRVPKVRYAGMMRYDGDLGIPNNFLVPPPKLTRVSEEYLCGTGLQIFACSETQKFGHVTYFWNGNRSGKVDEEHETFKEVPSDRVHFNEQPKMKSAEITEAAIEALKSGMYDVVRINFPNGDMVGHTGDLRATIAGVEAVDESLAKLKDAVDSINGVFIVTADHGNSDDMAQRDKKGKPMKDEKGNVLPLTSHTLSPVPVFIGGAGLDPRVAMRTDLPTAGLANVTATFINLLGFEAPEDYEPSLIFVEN
Assay [18] addresses Phosphoglycerate kinase, glycosomal (Trypanosoma brucei brucei) (UniProt P07378). Description: qHTS Validation Assay to Find Inhibitors of Phosphoglycerate Kinase (AID 504547).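 Note: control wells lack PGK and mark full inhibition.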 The gist of the method: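 In TEA buffer (100mM, pH 7.6) containing 5mM MgCl2 and 0.01% Tween-20, the GAPDH-coupled PGK reaction proceeded for 60 minutes at room temperature before a single luminescence reading using Kinase-Glo Plus.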

Galactokinase (Homo sapiens), sequence (P51570 whole entry, looked up): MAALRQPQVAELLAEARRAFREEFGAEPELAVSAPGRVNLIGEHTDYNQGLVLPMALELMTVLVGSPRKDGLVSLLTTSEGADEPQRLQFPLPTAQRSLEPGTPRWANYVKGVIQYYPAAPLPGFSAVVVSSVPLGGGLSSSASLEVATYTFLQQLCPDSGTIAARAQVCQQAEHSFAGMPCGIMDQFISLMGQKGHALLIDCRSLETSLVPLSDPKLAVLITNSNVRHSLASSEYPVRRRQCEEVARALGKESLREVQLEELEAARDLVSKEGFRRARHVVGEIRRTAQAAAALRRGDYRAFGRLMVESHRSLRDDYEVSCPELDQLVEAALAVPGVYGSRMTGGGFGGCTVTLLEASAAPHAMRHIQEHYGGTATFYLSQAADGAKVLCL
Ubiquitin carboxyl-terminal hydrolase 1 (Homo sapiens), sequence (O94782 whole entry, looked up): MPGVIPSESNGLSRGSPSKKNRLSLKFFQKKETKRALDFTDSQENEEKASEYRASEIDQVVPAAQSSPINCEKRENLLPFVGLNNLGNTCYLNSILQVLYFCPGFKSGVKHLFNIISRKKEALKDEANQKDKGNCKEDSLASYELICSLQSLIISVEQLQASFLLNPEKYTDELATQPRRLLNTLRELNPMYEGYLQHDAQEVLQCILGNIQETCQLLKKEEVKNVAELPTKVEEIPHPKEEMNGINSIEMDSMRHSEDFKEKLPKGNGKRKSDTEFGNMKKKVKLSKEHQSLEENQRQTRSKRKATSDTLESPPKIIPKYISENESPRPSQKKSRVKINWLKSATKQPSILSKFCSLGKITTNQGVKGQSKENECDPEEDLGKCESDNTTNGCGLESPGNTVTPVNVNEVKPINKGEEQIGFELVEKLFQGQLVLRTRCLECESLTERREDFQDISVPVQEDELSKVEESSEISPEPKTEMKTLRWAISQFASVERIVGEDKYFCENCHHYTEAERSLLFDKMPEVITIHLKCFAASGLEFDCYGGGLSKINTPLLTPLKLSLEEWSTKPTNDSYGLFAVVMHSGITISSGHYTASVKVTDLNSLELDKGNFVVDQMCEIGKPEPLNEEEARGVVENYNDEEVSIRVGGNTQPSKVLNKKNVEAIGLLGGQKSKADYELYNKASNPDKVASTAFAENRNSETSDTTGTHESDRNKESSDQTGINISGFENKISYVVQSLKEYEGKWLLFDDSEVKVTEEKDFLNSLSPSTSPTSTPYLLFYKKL
Phosphoglycerate kinase, glycosomal (Trypanosoma brucei brucei), sequence (P07378 whole entry, looked up): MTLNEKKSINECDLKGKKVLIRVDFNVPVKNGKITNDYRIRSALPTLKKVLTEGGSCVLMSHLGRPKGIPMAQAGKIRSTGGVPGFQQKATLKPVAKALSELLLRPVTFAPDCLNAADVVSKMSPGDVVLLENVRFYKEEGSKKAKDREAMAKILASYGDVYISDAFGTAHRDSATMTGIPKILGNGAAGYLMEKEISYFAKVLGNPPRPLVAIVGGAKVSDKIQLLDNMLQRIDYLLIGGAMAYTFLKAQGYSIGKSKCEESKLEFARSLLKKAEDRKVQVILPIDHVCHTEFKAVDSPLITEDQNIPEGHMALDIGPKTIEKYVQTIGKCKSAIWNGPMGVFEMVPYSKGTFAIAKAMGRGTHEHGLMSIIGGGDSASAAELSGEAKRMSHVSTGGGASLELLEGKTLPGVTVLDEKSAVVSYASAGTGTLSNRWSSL

As for `CN(CCOc1ccc(NS(C)(=O)=O)cc1)CCc1ccc(NS(C)(=O)=O)cc1`, the Potency result in assay [1] and in assay [2] was “inactive” throughout.

Take `CN1CCN2c3ccccc3Cc3ccccc3C2C1` (stereo unspecified): the result in assay [3], in assay [4] and in assay [11] was inactive. Moreover, the Potency entry in [5], in assay [6], in [8], in assay [9], in assay [10] and in assay [2] was “inactive” in each case. For the same compound, the activation in [7] was -4.88% (inactive). Also, the viability change in assay [8] was -3.01%.

On to `Cc1cnc(C(=O)NCCc2ccc(S(=O)(=O)NC(=O)NC3CCCCC3)cc2)cn1`, for which the outcome in [3], in assay [4], in assay [13] and in [11] was inactive. The Potency entry in [5], in assay [12], in assay [8], in assay [9] and in assay [10] was “inactive” in each case. For the same compound, the viability change in [8] was -0.248%.

With `NC(CO)C(=O)NNCc1ccc(O)c(O)c1O` (stereo unspecified), the call in assay [4], in assay [13], in assay [17] and in assay [11] was inactive. Further, the Potency result in assay [14], in assay [5], in [12], in assay [6], in assay [15] and in assay [8] was “inactive” throughout. Further, the Potency result in assay [16], in assay [9], in [10] and in assay [2] was “inactive” throughout. In addition, the viability change in [8] is -7.62%.

For `CC(C)(C)C(=O)Oc1ccc(S(=O)(=O)Nc2ccccc2C(=O)NCC(=O)O)cc1`, the Potency entry in assay [1] and in [2] was “inactive” in each case.

For the compound `CN(C)CCCN1c2ccccc2CCc2ccc(Cl)cc21`, the result in assay [4] and in assay [13] was inactive. The Potency entry in assay [14], in assay [5], in assay [8], in assay [16], in [9] and in assay [10] was “inactive” each time. For the same compound, the Potency result in assay [2] was “inactive”. Also, the activation in assay [7] was 1.88% (inactive). Further, the viability change in assay [8] was -5.04%.

Take `CCCNCC(O)COc1ccccc1C(=O)CCc1ccccc1` (stereo unspecified): the compound was classed as inactive in assay [4] and in [13]. In addition, the Potency entry in assay [5], in assay [6], in [15], in [16], in assay [9] and in assay [10] was “inactive” each time. Further, the Potency result in assay [18] was “inactive”. In addition, the Potency in assay [12] is 10 µM (active). In assay [7], the activation was 4% (inactive).

For `COc1cc2nc(N3CCN(C(=O)c4ccco4)CC3)nc(N)c2cc1OC`, the compound was called inactive in assay [4] and in assay [13]. Moreover, the Potency entry in assay [14], in assay [5], in assay [12], in [8], in [10] and in assay [18] was “inactive” throughout. Moreover, the viability change in assay [8] was -4.77%.

Consider `O=C(c1ccc(OCCN2CCCCC2)cc1)c1c(-c2ccc(O)cc2)sc2cc(O)ccc12`, for which the Potency entry in assay [14], in assay [12], in assay [6], in assay [16], in [9] and in [10] was “inactive” each time. In addition, the Potency entry in assay [18] and in assay [2] was “inactive” throughout. Moreover, the compound was classed as inactive in assay [13] and in [17].
